# Only some compounds are listed: those with a hit (about 1.6% of all), similar ones and a draw of the others.
# C8 TRAIL sens = caspase-8 TRAIL sensitization; NB7+C8 cells + TRAIL, ATPlite viability luminescence; inhibition (viability loss, TRAIL sensitization), % at 10 µM; 360,000 tested, 1% active;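 active means compounds causing at least 50% loss of cell viability in the single-dose screen, relative to plate controls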
# PPC-1+TRAIL kill = kills PPC-1 cancer cells in the presence of TRAIL. PPC-1 cells + TRAIL, ATPLite viability luminescence. cell killing (% activity), % at 4 µM or 5 µM. 220,000 tested, 0.41% active. AID 1443;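 active means cell killing above 50% in the first pass at 4 µM, then a duplicate retest at 5 µM averaging 50% or more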;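 further: plate controls were cells with TRAIL plus DMSO for no effect and medium-only wells lacking cells for full effect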
# Platelet DG rel = modulates dense granule release in human platelets; human platelet-rich plasma, SFLLRN dense granule ATP release, luminescence; inhibition, %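 (compounds screened at 7.5 µM in platelet-rich plasma)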; 300,000 tested, 0.22% active;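 active means mean replicate score, as percent of positive control, at or above 50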
# STAT1 inh = STAT1 signaling inhibition; NIH 3T3 STAT1-luciferase reporter, IFN-gamma, luminescence; inhibition, % at 5.5 µM; 200,000 tested, 0.35% active; AID 920;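 active means inhibition above a set limit, the mean inhibition across all tested compounds plus 3 SD, cut at about 34% in these data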;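 further: 0% = IFN-gamma with DMSO and 100% = IFN-gamma with 300 µM nifuroxazide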
# STAT3 inh-1 = reduces IL-6 driven STAT3 reporter signal | 190,000 tested, 0.89% active | U3A cells, IL-6 STAT3-luciferase reporter, luminescence; host cell line lacks STAT1 | inhibition, % at 5.5 µM;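 active means inhibition above the mean inhibition across all screened compounds plus 3 SD, cut at about 44% in these data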;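 further: 0% = DMSO only wells and 100% = 100 µM nifuroxazide control wells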
# STAT3 inh-2 = STAT3 inhibition, confirmation assay | shares compounds with STAT3 inh-1 | U3A cells, IL-6 STAT3 luciferase reporter, luminescence; cell line lacks STAT1 | inhibition, % at 5.7 µM | 1,200 tested, 45% active | AID 1265;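 active means inhibition above the hit cutoff computed for the primary STAT3 screen, cut at about 44% in these data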;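 further: 0% = IL-6 plus DMSO and 100% = IL-6 plus nifuroxazide control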
# NFkB inh 2 = counter-screen for STAT3 inhibitors: NF-kappaB inhibition | shares compounds with STAT3 inh-1 | HEK293T NF-kB luciferase reporter, TNF-alpha induced | inhibition, % at 5.7 µM | 1,200 tested, 36% active | AID 1308;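 active means inhibition above the mean of solvent-only control wells plus 3 SD, cutoff set per campaign, cut at about 13% in these data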;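 further: 0% = TNF-alpha with DMSO and 100% = TNF-alpha with MG high control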
# STAT1 inh 2 = STAT1 inhibition in STAT3 inhibitor counter-screen; shares compounds with STAT3 inh-1; NIH 3T3 STAT1-luciferase reporter, IFN-gamma induced, luminescence; inhibition, % at 5.7 µM; 1,200 tested, 27% active;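 active means inhibition above the mean plus 3 SD of solvent-only control wells, limit set per screening run, cut at about 16% in these data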;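 further: 0% = DMSO with IFN-gamma and 100% = nifuroxazide control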
# Active calls of the source: *; nt = not tested or not shown.
SMILES,C8 TRAIL sens,PPC-1+TRAIL kill,Platelet DG rel,STAT1 inh,STAT3 inh-1,STAT3 inh-2,NFkB inh 2,STAT1 inh 2
NC(=O)c1cccc(-c2ccnc3c2CC(C(=O)NCc2ccccc2)O3)c1 (centres undefined),16,nt,nt,nt,nt,nt,nt,nt
Cc1cccc(-c2cnc(C(O)c3ccc(-c4ccccc4)cc3)[nH]2)c1 (centres undefined),8,nt,nt,nt,nt,nt,nt,nt
CCOc1ccc(-c2noc(CCC(=O)O)n2)cc1,4,-9,6,23,59*,40,24*,10
O=C(NC1CC1)c1cc2c(s1)-c1ccccc1OC2,17,16,6,-22,71*,63*,-7,-42
Cc1cc(C)cc(C(=O)Nc2nnc(SCC(=O)N3CCCc4ccccc43)s2)c1,8,18,0,1,-8,nt,nt,nt
CCN1CCN(Cc2ccc(NC(=O)c3cc(NC(=O)c4cc(C)on4)cc(OC)c3)cc2C(F)(F)F)CC1,30,nt,1,nt,nt,nt,nt,nt
O=C1C2C3c4ccccc4C(c4ccccc43)C2c2nc3ccccc3n21 (centres undefined),13,17,-2,3,64*,59*,12,-2
CC(NC(=O)C1CCCN1C(=O)OC(C)(C)C)C(=O)OCc1ccccc1 (centres undefined),-11,nt,nt,nt,nt,nt,nt,nt
CC1C/C(=C/c2ccncc2)C(=O)/C(=C/c2ccncc2)C1 (centres undefined),34,40,3,26,53*,44*,-20,19*
COc1ccc(CNCCCC(=O)Nc2c(Cl)ccc(C)c2Cl)cc1OC,-10,nt,5,nt,nt,nt,nt,nt
COc1ccc([C@@H]2C[C@H]3[C@@H](CN2S(=O)(=O)c2ccccc2)C(=O)C[C@@H](c2cccc4ccccc24)N3S(=O)(=O)c2ccc(C)cc2)cc1,4,nt,nt,nt,nt,nt,nt,nt
COc1ccc(S(=O)(=O)N(C)C[C@@H]2OCCCC[C@@H](C)Oc3ccc(NS(=O)(=O)c4cccs4)cc3C(=O)N([C@H](C)CO)C[C@@H]2C)cc1,1,nt,nt,nt,nt,nt,nt,nt
O=C(CCS(=O)(=O)c1ccc(Br)cc1)Nc1ccccc1Cl,-5,nt,3,nt,nt,nt,nt,nt
Cc1cccc(N(C(=O)CNC(=O)c2cccs2)C(C(=O)NC2CCCC2)c2cccnc2)c1 (centres undefined),1,0,-5,-4,9,nt,nt,nt
Fc1ccc(/C=C2\CCCC3=C2Nc2ncnn2C3c2ccc(F)cc2)cc1 (centres undefined),17,14,-1,5,45*,32,3,19*
O=C(CSc1cnc2ccccc2n1)c1ccc(F)cc1,5,15,7,-17,58*,-3,-37,-70
CCCCN=c1scc(-c2ccc3c(c2)NC(=O)CO3)n1N=C1CCCC1,10,-22,8,13,24,nt,nt,nt
COc1ccc(OC)c(C2(O)CSC(=Nc3cccnc3)N2Cc2ccco2)c1 (centres undefined),-3,15,-6,17,24,nt,nt,nt
CN(Cc1ccccc1)CC1C2CCC(C2)C1O (centres undefined),10,nt,nt,nt,nt,nt,nt,nt
Cc1cc(C(=O)CSc2nc(N)cc(=O)[nH]2)c(C)n1CCc1ccc(F)cc1,22,2,1,19,46*,41,6,13
NNC(=O)c1cccc(COc2ccccc2Br)c1,10,-4,5,22,71*,61*,-10,10
CC1CCCN(C(=O)c2ccc(S(=O)(=O)N3CCC(c4nc5ccccc5s4)CC3)cc2)C1 (centres undefined),13,nt,-4,-4,53*,50*,14*,18*
Cc1c(C(=O)N2CCCCC2)c(S(=O)(=O)N(C)Cc2ccco2)c(C)n1C,-9,nt,-13,nt,nt,nt,nt,nt
CNC1=C(N(C(C)=O)c2ccc(Br)cc2)C(=O)c2ccccc2C1=O,92*,68*,-4,28,49*,53*,31*,41*
CCOCCCNC(=O)c1ccc(OC2CCN(C(C)=O)CC2)c(OC)c1,-3,nt,-6,nt,nt,nt,nt,nt
SMILES,C8 TRAIL sens,PPC-1+TRAIL kill,Platelet DG rel,STAT1 inh,STAT3 inh-1,STAT3 inh-2,NFkB inh 2,STAT1 inh 2
O=C(CSc1nc(-c2ccco2)cc(C(F)(F)F)n1)Nc1ccc(C(=O)N2CCCCC2)cc1,5,34,-19,7,50*,46*,15*,18*
OC(COCC1CC=CCC1)Cn1cnc2ccccc21 (centres undefined),-4,13,1,0,0,nt,nt,nt
Cc1ccccc1-c1nnc(-c2ccccc2C)o1,7,16,1,-33,2,nt,nt,nt
CC(C)Nc1ncnc2c1cnn2-c1ccc(Cl)cc1,57*,37,-17,5,55*,16,-31,-186
CN(c1ccc(C(=O)Nc2ccc(S(=O)(=O)N3CCCC3)cc2)cc1)S(C)(=O)=O,23,13,-1,-3,58*,43,6,-1
Cc1ccc(OCc2nc(-c3cccs3)no2)c([N+](=O)[O-])c1,38,44,-5,0,50*,-53,-27,-152
CCN(CC)S(=O)(=O)c1ccc(N2CCOCC2)c(NC(=O)c2cc3ccccc3o2)c1,-7,nt,nt,nt,nt,nt,nt,nt
CC1(C)CC(=O)C=C(c2ccccc2-c2ccc3cc[nH]c3c2)C1=O,-18,nt,nt,nt,nt,nt,nt,nt
Cc1ccc(-c2cc(-c3ccccc3)no2)c(O)c1,78*,50,38,-14,49*,7,18*,-21
CCCOC(=O)c1ccc(OCC(O)Cn2c(C)nc3ccccc32)cc1 (centres undefined),19,20,20,23,61*,63*,20*,23*
O=C(CSC(=S)N1CCCCC1)c1ccccc1,54*,34,8,28,65*,22,3,-71
O=C(Cn1[nH]c(=O)c2ccccc2c1=O)NCCN1C(=O)S/C(=C\c2ccccc2)C1=O,2,nt,nt,nt,nt,nt,nt,nt
CCN(C(=O)COC(=O)c1cc(OC)ccc1Br)C1CCS(=O)(=O)C1 (centres undefined),-14,nt,nt,nt,nt,nt,nt,nt
Cc1cccc(N2CCN(C(=O)CSCc3c(C)noc3C)CC2)c1C,31,15,9,22,70*,59*,11,14
CC(C)Cn1c(N)c(C(=O)COC(=O)CC23CC4CC(CC(C4)C2)C3)c(=O)n(C)c1=O,9,11,3,23,70*,73*,24*,24*
O=c1cc(-c2ccc(O)cc2)oc2c1ccc1ccccc12,18,nt,nt,nt,nt,nt,nt,nt
CCOC(=O)COc1ccc(S(=O)(=O)NCc2ccncc2)cc1,9,15,18,26,70*,55*,12,23*
COc1ccc(-c2noc(CCCC(=O)O)n2)cc1,-8,-5,0,33,57*,45*,30*,11
Clc1ccc(Nc2ncnc3c2cnn3-c2ccccc2)cc1,27,16,-11,-25,4,nt,nt,nt
O=C(Nc1ccc(Cc2ccncc2)cc1)c1ccc(S(=O)(=O)N2CCOCC2)cc1,18,20,-11,14,70*,57*,12,12
CCc1ccc(-c2nc(-c3ccncc3)no2)cc1,23,18,nt,-18,57*,29,-14,-99
CNc1ccccc1C(C)(C)c1cc(-c2ccc(F)cc2)no1,35,8,-13,-2,46*,51*,11,2

# From PubChem
